# Assay results: PubChem BioAssay AID1508601 (ICCB-Longwood Screening Facility, Harvard Medical School, 2020)
# Among all 5,700 compounds or so, about 85 (1%) were called active. Cut-off read from the data, not from the text of the source: active = p53-positive nuclei above about 36% (passing the limit was not always enough); inactive = the rest. What follows is part of a selection rich in actives, with near analogues and random picks from the rest.
# Columns and labels:
# [1] = p53 stabilisation in HPV-positive human cells, imaging, p53-positive nuclei imaging, 24 h, 48 h (AID 1508601); settings: 24/48 h
# [2] = target: Cellular tumor antigen p53 (Homo sapiens) (UniProt P04637); experiment: as above; settings: 24/48 h, stronger effect = higher value
# [3] = measured here: cell number at 24 h, Library stock concentration: 10 mM
# [4] = measured here: cell number at 48 h, Library stock concentration: 10 mM
# [5] = Library stock concentration: 10 mM
# [6] = measured here: p53 positive nuclei at 24 h, Library stock concentration: 10 mM
# [7] = measured here: cell number at 24 h, concentration not given here
# [8] = measured here: cell number at 48 h, concentration not given here
# [9] = measured here: p53 positive nuclei at 24 h, concentration not given here
# [10] = measured here: cell number at 24 h, Library stock concentration: 3.33 mM
# [11] = measured here: cell number at 48 h, Library stock concentration: 3.33 mM
# [12] = Library stock concentration: 3.33 mM
# [13] = measured here: p53 positive nuclei at 24 h, Library stock concentration: 3.33 mM
# Sequence of Cellular tumor antigen p53 (Homo sapiens) (P04637 whole entry, looked up): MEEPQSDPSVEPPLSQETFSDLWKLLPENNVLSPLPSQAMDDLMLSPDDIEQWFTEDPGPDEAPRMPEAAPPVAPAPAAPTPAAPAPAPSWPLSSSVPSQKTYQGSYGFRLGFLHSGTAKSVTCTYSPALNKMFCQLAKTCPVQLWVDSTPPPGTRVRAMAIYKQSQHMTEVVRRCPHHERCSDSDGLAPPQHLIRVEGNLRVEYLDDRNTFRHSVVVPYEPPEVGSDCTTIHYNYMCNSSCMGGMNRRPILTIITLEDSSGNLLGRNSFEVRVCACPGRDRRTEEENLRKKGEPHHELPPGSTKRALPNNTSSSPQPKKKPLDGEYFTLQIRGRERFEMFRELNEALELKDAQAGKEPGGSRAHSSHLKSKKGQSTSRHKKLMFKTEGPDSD
structure (smiles),measurement,setting,value
O=C(O)c1ccccc1SC1=NS(=O)(=O)c2ccccc21,"nuclei count, normalised","[1]; measured here: cell number at 24 h, Library stock concentration: 500 nM",117%
same,"nuclei count, normalised","[1]; measured here: cell number at 24 h, Library stock concentration: 1.5 uM",119%
same,"nuclei count, normalised","[1]; measured here: cell number at 24 h, Library stock concentration: 4.6 uM",119%
same,"nuclei count, normalised","[1]; measured here: cell number at 24 h, Library stock concentration: 13.7 uM",120%
same,"nuclei count, normalised","[1]; measured here: cell number at 24 h, Library stock concentration: 41 uM",125%
same,"nuclei count, normalised","[1]; measured here: cell number at 24 h, Library stock concentration: 123 uM",126%
same,"nuclei count, normalised","[1]; measured here: cell number at 24 h, Library stock concentration: 370 uM",125%
same,"nuclei count, normalised","[1]; measured here: cell number at 24 h, Library stock concentration: 1.111 mM",119%
same,"nuclei count, normalised","[1]; measured here: cell number at 24 h, Library stock concentration: 3.333 mM",120%
same,"nuclei count, normalised",[1]; [3],112%
same,"nuclei count, normalised","[1]; measured here: cell number at 48 h, Library stock concentration: 500 nM",123%
same,"nuclei count, normalised","[1]; measured here: cell number at 48 h, Library stock concentration: 1.5 uM",121%
same,"nuclei count, normalised","[1]; measured here: cell number at 48 h, Library stock concentration: 4.6 uM",126%
same,"nuclei count, normalised","[1]; measured here: cell number at 48 h, Library stock concentration: 13.7 uM",116%
same,"nuclei count, normalised","[1]; measured here: cell number at 48 h, Library stock concentration: 41 uM",127%
same,"nuclei count, normalised","[1]; measured here: cell number at 48 h, Library stock concentration: 123 uM",121%
same,"nuclei count, normalised","[1]; measured here: cell number at 48 h, Library stock concentration: 370 uM",120%
same,"nuclei count, normalised","[1]; measured here: cell number at 48 h, Library stock concentration: 1.111 mM",117%
same,"nuclei count, normalised","[1]; measured here: cell number at 48 h, Library stock concentration: 3.333 mM",122%
same,"nuclei count, normalised",[1]; [4],111%
same,"p53-positive nuclei, normalised",[2]; Library stock concentration: 500 nM,-0.176% (inactive)
same,"p53-positive nuclei, normalised",[2]; Library stock concentration: 1.5 uM,0.0563% (inactive)
same,"p53-positive nuclei, normalised",[2]; Library stock concentration: 4.6 uM,-0.0688% (inactive)
same,"p53-positive nuclei, normalised",[2]; Library stock concentration: 13.7 uM,0.0271% (inactive)
same,"p53-positive nuclei, normalised",[2]; Library stock concentration: 41 uM,-0.248% (inactive)
same,"p53-positive nuclei, normalised",[2]; Library stock concentration: 123 uM,-0.212% (inactive)
same,"p53-positive nuclei, normalised",[2]; Library stock concentration: 370 uM,0.0436% (inactive)
same,"p53-positive nuclei, normalised",[2]; Library stock concentration: 1.111 mM,0.133% (inactive)
same,"p53-positive nuclei, normalised",[2]; Library stock concentration: 3.333 mM,-0.102% (inactive)
same,"p53-positive nuclei, normalised",[2]; [5],0.0746% (inactive)
same,"p53-positive nuclei, normalised","[2]; measured here: p53 positive nuclei at 24 h, Library stock concentration: 500 nM",-0.148%
same,"p53-positive nuclei, normalised","[2]; measured here: p53 positive nuclei at 24 h, Library stock concentration: 1.5 uM",-0.0949%
same,"p53-positive nuclei, normalised","[2]; measured here: p53 positive nuclei at 24 h, Library stock concentration: 4.6 uM",-0.0339%
same,"p53-positive nuclei, normalised","[2]; measured here: p53 positive nuclei at 24 h, Library stock concentration: 13.7 uM",-0.0316%
same,"p53-positive nuclei, normalised","[2]; measured here: p53 positive nuclei at 24 h, Library stock concentration: 41 uM",-0.148%
same,"p53-positive nuclei, normalised","[2]; measured here: p53 positive nuclei at 24 h, Library stock concentration: 123 uM",-0.148%
same,"p53-positive nuclei, normalised","[2]; measured here: p53 positive nuclei at 24 h, Library stock concentration: 370 uM",-0.0409%
same,"p53-positive nuclei, normalised","[2]; measured here: p53 positive nuclei at 24 h, Library stock concentration: 1.111 mM",-0.0917%
same,"p53-positive nuclei, normalised","[2]; measured here: p53 positive nuclei at 24 h, Library stock concentration: 3.333 mM",-0.0904%
same,"p53-positive nuclei, normalised",[2]; [6],-0.0218%
O=C(CCn1cnnn1)N1CCc2[nH]nc(-c3ccc4c(c3)OCO4)c2C1,"nuclei count, normalised",[1]; [7],107%
same,"nuclei count, normalised",[1]; [8],111%
same,"p53-positive nuclei, normalised",[2]; concentration not given here,0.266% (inactive)
same,"p53-positive nuclei, normalised",[2]; [9],0.111%
Cc1ccc([N+](=O)[O-])cc1S(=O)(=O)N(C)N=Cc1cnc2ccc(Br)cn12,"nuclei count, normalised",[1]; [10],17.7%
same,"nuclei count, normalised",[1]; [11],14.7%
same,"p53-positive nuclei, normalised",[2]; [12],14.4% (inactive)
same,"p53-positive nuclei, normalised",[2]; [13],4.1%
CCc1c2c(nc3ccc(OC(=O)N4CCC(N5CCCCC5)CC4)cc13)-c1cc3c(c(=O)n1C2)COC(=O)[C@@]3(O)CC,"nuclei count, normalised",[1]; [10],44.3%
same,"nuclei count, normalised",[1]; [11],30.6%
same,"p53-positive nuclei, normalised",[2]; [12],-0.157% (inactive)
same,"p53-positive nuclei, normalised",[2]; [13],-0.474%
CN(C)CCCn1cc(C2=C(c3c[nH]c4ccccc34)C(=O)NC2=O)c2ccccc21,"nuclei count, normalised",[1]; [10],108%
same,"nuclei count, normalised",[1]; [11],105%
same,"p53-positive nuclei, normalised",[2]; [12],0.0456% (inactive)
same,"p53-positive nuclei, normalised",[2]; [13],-0.293%
Cn1cc(C2=C(c3cn(CCCN)c4ccccc34)C(=O)NC2=O)c2ccccc21,"nuclei count, normalised",[1]; [7],114%
same,"nuclei count, normalised",[1]; [8],106%
same,"p53-positive nuclei, normalised",[2]; concentration not given here,0.117% (inactive)
same,"p53-positive nuclei, normalised",[2]; [9],0.12%
Cn1cc(C2=C(c3cn(CCCSC(=N)N)c4ccccc34)C(=O)NC2=O)c2ccccc21,"nuclei count, normalised","[1]; measured here: cell number at 24 h, Library stock concentration: 80 uM",108%
same,"nuclei count, normalised","[1]; measured here: cell number at 24 h, Library stock concentration: 400 uM",104%
same,"nuclei count, normalised","[1]; measured here: cell number at 24 h, Library stock concentration: 2 mM",97.9%
same,"nuclei count, normalised",[1]; [10],68.3%
same,"nuclei count, normalised",[1]; [3],38.8%
same,"nuclei count, normalised",[1]; [7],102%
same,"nuclei count, normalised","[1]; measured here: cell number at 48 h, Library stock concentration: 80 uM",114%
same,"nuclei count, normalised","[1]; measured here: cell number at 48 h, Library stock concentration: 400 uM",111%
same,"nuclei count, normalised","[1]; measured here: cell number at 48 h, Library stock concentration: 2 mM",98.9%
same,"nuclei count, normalised",[1]; [11],63.6%
same,"nuclei count, normalised",[1]; [4],29%
same,"nuclei count, normalised",[1]; [8],104%
same,"p53-positive nuclei, normalised",[2]; Library stock concentration: 80 uM,0.143% (inactive)
same,"p53-positive nuclei, normalised",[2]; Library stock concentration: 400 uM,-0.08% (inactive)
same,"p53-positive nuclei, normalised",[2]; Library stock concentration: 2 mM,3.66% (inactive)
same,"p53-positive nuclei, normalised",[2]; [12],23.8% (inactive)
same,"p53-positive nuclei, normalised",[2]; [5],70.5% (active)
same,"p53-positive nuclei, normalised",[2]; concentration not given here,0.319% (inactive)
same,"p53-positive nuclei, normalised","[2]; measured here: p53 positive nuclei at 24 h, Library stock concentration: 80 uM",-0.111%
same,"p53-positive nuclei, normalised","[2]; measured here: p53 positive nuclei at 24 h, Library stock concentration: 400 uM",-0.0611%
same,"p53-positive nuclei, normalised","[2]; measured here: p53 positive nuclei at 24 h, Library stock concentration: 2 mM",3.9%
same,"p53-positive nuclei, normalised",[2]; [13],33.8%
same,"p53-positive nuclei, normalised",[2]; [6],47.3%
same,"p53-positive nuclei, normalised",[2]; [9],0.487%
Cc1nsc(NC(=O)NCCC2CCCCCC2)n1,"nuclei count, normalised",[1]; [7],106%
same,"nuclei count, normalised",[1]; [8],112%
same,"p53-positive nuclei, normalised",[2]; concentration not given here,-0.14% (inactive)
same,"p53-positive nuclei, normalised",[2]; [9],-0.0933%
CC1(C)OC2C[C@H]3[C@@H]4CCC5=CC(=O)CC[C@]5(C)[C@]4(F)C(O)C[C@]3(C)[C@@]2(C(=O)CCl)O1 (stereo partly specified),"nuclei count, normalised",[1]; [10],80.9%
same,"nuclei count, normalised",[1]; [11],80.1%
same,"p53-positive nuclei, normalised",[2]; [12],-0.151% (inactive)
same,"p53-positive nuclei, normalised",[2]; [13],-0.267%
O=C1O[C@H](C(O)CO)C(O)C1O (stereo partly specified),"nuclei count, normalised",[1]; [10],110%
same,"nuclei count, normalised",[1]; [11],103%
same,"p53-positive nuclei, normalised",[2]; [12],-0.204% (inactive)
same,"p53-positive nuclei, normalised",[2]; [13],-0.283%
